Shown are actives, neighbours in structure and some others; about 9.3% of the full set was active somewhere.
ELG1 repair inh: qHTS screen for small molecules that inhibit ELG1-dependent DNA repair in human embryonic kidney (HEK293T) cells expressing luciferase-tagged ELG1; HEK293T ELG1-luciferase reporter, luminescence, 16 h; DNA damage induced by 5-fluorouridine; Potency, µM (highest dose often 46.1 µM), for inactives: at the highest dose activity change, negative = inhibition, usual class: inhibitors; hit rate 2.3% among 330,000; also: % is scaled to controls: 0 for no effect and ±100 for the full control effect; nearly all actives have a fitted effect of over 55% in size
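DMSO vehicle served as the neutral condition. Each well held 2,000 cells given 5-fluorouridine plus compound; after 16 hr at 37 °C/5% CO2, ONE-Glo was added and luciferase measured 30 min later.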
Rab9 promoter act: qHTS Assay for Rab9 Promoter Activators | Huh7 Rab9 promoter-luciferase reporter, luminescence, 24 h | Potency, µM (highest dose often 9.22 µM), for the others: top-dose activation, negative = inhibition, usual class: activators | hit rate 2.8% among 320,000 | AID 485297, 2010; also: % of control where 0% means no effect; nearly all actives have a fitted effect of over 60% in size
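Stable Rab9-luc Huh7, 1500 cells/well, 2 h settle; cmpd in DMSO, 24 h, 37 °C/5% CO2; luciferase reagent 10 min RT; luminescence.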
ELG1 genotoxic: qHTS screen for small molecules that induce genotoxicity in human embryonic kidney (HEK293T) cells expressing luciferase-tagged ELG1 | hit rate 1.3% among 330,000 | Potency, µM (highest dose often 46 µM), inactives show top-dose activity change, positive = activation, most hits filed as activators | HEK293T ELG1-luciferase reporter, luminescence, 16 h; also: % of control where 0% means no effect; nearly all actives have a fitted effect of over 60% in size
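Reporter readout depends on ELG1 protein level, which increases with genetic stress. After 16 hr compound exposure at 37 °C, luciferase activity was quantified using ONE-Glo.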
NPC1 promoter act: qHTS Assay for NPC1 Promoter Activators; Huh7 NPC1 promoter luciferase reporter, 24 h; Potency, µM (top dose mostly 9.22 µM), without a hit: at the top dose activation, most hits filed as activators; hit rate 2.4% among 320,000; AID 485313, 2010; also: % of control where 0% means no effect; nearly all actives have a fitted effect of over 60% in size
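Compounds in DMSO were transferred onto Huh7 NPC1-luciferase reporter cells pre-incubated 2 h; after 24 h at 37 °C, Amplite reagent was dispensed and luminescence recorded 10 min later.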
SMN2 splice enh: qHTS Assay for Enhancers of SMN2 Splice Variant Expression; HEK293 SMN2-luciferase splicing reporter, luminescence, 30-36 h; Potency, µM (titrated, usually from 46.1 µM), for inactives: top-dose activity change, positive = activation, actives largely listed as activators; hit rate 2.8% among 210,000; also: % of control where 0% means no effect; nearly all actives have a fitted effect of over 55% in size
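HEK293 cells carry an SMN2 minigene-luciferase reporter in which exon 7 inclusion puts luciferase in frame. Cells were seeded at 2000 cells/well, attached for 10-12 hours, then exposed to compounds for 30-36 hours at 37C before ONE-Glo luminescence.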
FLuc modulator: qHTS profiling assay for firefly luciferase inhibitor/activator using purifed enzyme and Km concentrations of substrates (counterscreen for miR-21 project); Luciferin 4-monooxygenase (Photinus pyralis), P08659; purified FLuc, Km substrates, luminescence inhibition; Potency, µM (titrated, usually from 57.5 µM), without a hit: at the top dose activity change, negative = inhibition, actives largely listed as inhibitors; hit rate 6.9% among 360,000; AID 588342, 2011;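 also: plate controls were vehicle for no effect and reference inhibitor for full effect; nearly all actives have a fitted effect of over 55% in size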
Target sequence (P08659 whole entry, looked up): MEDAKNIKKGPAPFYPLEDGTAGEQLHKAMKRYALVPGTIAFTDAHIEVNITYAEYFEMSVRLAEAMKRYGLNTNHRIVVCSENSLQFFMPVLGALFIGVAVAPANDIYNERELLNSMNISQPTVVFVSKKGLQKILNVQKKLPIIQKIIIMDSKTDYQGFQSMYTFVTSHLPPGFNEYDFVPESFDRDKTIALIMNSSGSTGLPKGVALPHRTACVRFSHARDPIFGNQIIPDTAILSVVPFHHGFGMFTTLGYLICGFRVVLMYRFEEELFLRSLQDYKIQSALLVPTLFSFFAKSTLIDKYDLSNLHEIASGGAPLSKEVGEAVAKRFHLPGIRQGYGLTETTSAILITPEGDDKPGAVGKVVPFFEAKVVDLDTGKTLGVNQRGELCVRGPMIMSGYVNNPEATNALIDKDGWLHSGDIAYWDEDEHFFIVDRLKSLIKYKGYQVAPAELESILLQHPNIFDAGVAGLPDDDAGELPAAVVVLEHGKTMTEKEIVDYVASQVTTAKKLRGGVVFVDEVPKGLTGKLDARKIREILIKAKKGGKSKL
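Purified P. pyralis luciferase, 10 nM final, with Km-level 10 uM D-luciferin and 10 uM ATP in 50 mM Tris acetate pH 7.5, 10 mM Mg acetate, 0.01% Tween-20, 0.05% BSA; 6-point qHTS titration about 60 µM downward; luminescence read.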
Starred values were filed as active, the others as inactive; [ ] = another dose, or the depositor's remark. Calls follow the shape of the dose curve; as a rule, active = well fitted curve in the direction sought with a large enough effect; inconclusive = small, poorly fitted or top-dose-only effect, or another doubt; inactive = no such curve, though single readings can be large; an effect the other way counts as inactive or inconclusive. Potency is read from the fitted curve at half-maximal effect.

For CCOC(=O)C1(Cc2cccc(OC)c2)CCCN(C(=O)c2ccc(OC)o2)C1 (centres undefined) the results were ELG1 repair inh inconclusive, Rab9 promoter act 2.5µM*, ELG1 genotoxic inconclusive, NPC1 promoter act inconclusive and FLuc modulator 12µM*.
`COc1ccc(C2=Nc3ccc(F)cc3NC(c3cccc(C(F)(F)F)c3)=N2)cc1` gave SMN2 splice enh -2% and FLuc modulator -1%.
`COC(=O)c1cc(C)sc1NC(=O)CN1CCN(C(=O)C2CCCO2)CC1` (centres undefined) gave ELG1 repair inh inconclusive, Rab9 promoter act -43%, ELG1 genotoxic -20%, NPC1 promoter act -39% and FLuc modulator 0.85µM*.
For CCOc1ccc(S(=O)(=O)N/N=C2/CC(c3ccccc3)Oc3ccccc32)cc1 (centres undefined) the results were ELG1 repair inh 0%, Rab9 promoter act 0%, ELG1 genotoxic 8%, NPC1 promoter act 2%, SMN2 splice enh inconclusive and FLuc modulator 21µM*.
Cc1ccc2c(CN3CCCCC3C)cc(=O)oc2c1C (centres undefined) was read as ELG1 repair inh 0%, Rab9 promoter act 1%, ELG1 genotoxic 7%, NPC1 promoter act 2% and FLuc modulator -9%.
For CC(C)Sc1nc2ccc(Br)cc2[nH]1 the results were ELG1 repair inh inconclusive, Rab9 promoter act inconclusive, ELG1 genotoxic inconclusive, NPC1 promoter act 23% and FLuc modulator 17µM*.
Screening Cc1nn(-c2ccccc2)c(C)c1/C=N/n1c(-c2ccc(Cl)cc2)n[nH]c1=S returned ELG1 repair inh -10%, Rab9 promoter act -2%, ELG1 genotoxic 10%, NPC1 promoter act 0%, SMN2 splice enh -9% and FLuc modulator 4%.
`O=C(Nc1nnc(-c2ccc3c(c2)OCCO3)o1)c1ccc(Cc2ccccc2)cc1` gave ELG1 repair inh -11%, Rab9 promoter act -7%, ELG1 genotoxic -11%, NPC1 promoter act 2%, SMN2 splice enh -17% and FLuc modulator -2%.
Screening COc1ccc(-c2cc3ncc(C(C)=O)c(C)n3n2)cc1 returned ELG1 repair inh inconclusive, Rab9 promoter act 1.3µM*, ELG1 genotoxic inconclusive, NPC1 promoter act 2.2µM*, SMN2 splice enh 11µM* and FLuc modulator inconclusive.
Screening Brc1ccc(OCc2nc3ccccc3[nH]2)cc1 returned ELG1 repair inh inconclusive, Rab9 promoter act 2.5µM*, ELG1 genotoxic inconclusive, NPC1 promoter act 3.2µM* and FLuc modulator 2.4µM*.
`CCCN1CCN(S(=O)(=O)c2ccc3c(c2)NC(=O)C(C)S3)CC1` (centres undefined) gave ELG1 repair inh -3%, Rab9 promoter act -8%, ELG1 genotoxic 1%, NPC1 promoter act 0% and FLuc modulator 0%.
Screening CC(=O)Nc1ccc(-c2cc3ccccc3o2)cc1 returned ELG1 repair inh inconclusive, Rab9 promoter act 3.2µM*, ELG1 genotoxic inconclusive, NPC1 promoter act 2.2µM*, SMN2 splice enh 11µM* and FLuc modulator 3µM*.
Screening Cc1ccc(C(=O)/C=C/c2cc(C#N)n(C)c2C)cc1 returned ELG1 repair inh inconclusive, Rab9 promoter act 14%, ELG1 genotoxic 9%, NPC1 promoter act 13% and FLuc modulator 8.5µM*.
Screening Cc1cccc(OCC(=O)N2CCN(C(=O)Cc3ccccc3)CC2)c1 returned ELG1 repair inh 2%, Rab9 promoter act -2%, ELG1 genotoxic -2%, NPC1 promoter act -3%, SMN2 splice enh -7% and FLuc modulator 3%.
For O=C(Nc1ccc(C(=O)O)cc1)/C(=C\c1ccc2c(c1)OCO2)NC(=O)c1ccc(Br)o1 the results were ELG1 repair inh 1%, Rab9 promoter act 0%, ELG1 genotoxic 4%, NPC1 promoter act -1%, SMN2 splice enh 16% and FLuc modulator -12%.
For COCc1nc2cccnc2n1C1CCN(S(=O)(=O)N(C)C)CC1 the results were FLuc modulator 1%.
`O=C(Nc1ccc2c(c1)OCO2)C1CCCN1C(=O)OCc1ccccc1` (centres undefined) gave ELG1 repair inh 11%, Rab9 promoter act 6%, ELG1 genotoxic 8%, NPC1 promoter act 0%, SMN2 splice enh -18% and FLuc modulator -1%.
CCCn1c(NC(=O)c2ccccc2Br)nc2ccccc21 was read as ELG1 repair inh 0%, Rab9 promoter act 3%, ELG1 genotoxic -12%, NPC1 promoter act -3%, SMN2 splice enh -50% and FLuc modulator -7%.
`Fc1ccc(C2=CC(c3cccs3)n3nnnc3N2)cc1` (centres undefined) gave ELG1 repair inh inconclusive, Rab9 promoter act 8%, ELG1 genotoxic 5%, NPC1 promoter act -2% and FLuc modulator -1%.
Cc1nc(Cl)sc1C(=O)Nc1ccc(C(F)(F)F)cc1 was read as ELG1 repair inh 9%, Rab9 promoter act 1%, ELG1 genotoxic 0%, NPC1 promoter act 2% and FLuc modulator -19%.
`COc1cccc2sc3ccc(C#Cc4ccc(N)cc4)cc3c(=O)c12` gave ELG1 repair inh inconclusive, Rab9 promoter act 2.5µM*, ELG1 genotoxic inconclusive, NPC1 promoter act 3.5µM* and FLuc modulator 4.8µM*.
For COc1ccc(Br)cc1/C=N/Nc1cccc(C(=O)O)c1 the results were ELG1 repair inh inconclusive, Rab9 promoter act 1.6µM*, ELG1 genotoxic inconclusive, NPC1 promoter act 3.2µM*, SMN2 splice enh 11µM* and FLuc modulator 21µM*.
Cc1ccc2nc(-c3ccc(N4C(=O)CC(N5CCC(C(N)=O)CC5)C4=O)cc3)sc2c1 (centres undefined) was read as ELG1 repair inh inconclusive, Rab9 promoter act 1%, ELG1 genotoxic inconclusive, NPC1 promoter act 5%, SMN2 splice enh 11% and FLuc modulator 2.7µM*.
Cn1c(-c2ccccc2)cnc1NCc1ccccc1O was read as SMN2 splice enh 9% and FLuc modulator -19%.
For N#CCC(=O)N1CC2(CC(c3cccc(NC(=O)COc4ccc(Cl)cc4)c3)=NO2)C[C@@H]1C(N)=O (some centres undefined) the results were ELG1 repair inh 13%, Rab9 promoter act -7%, ELG1 genotoxic 0%, NPC1 promoter act -4% and FLuc modulator 15µM*.
Cc1ccc(C)c(OCCC(=O)OCC(=O)Nc2cc(S(=O)(=O)N3CCOCC3)ccc2C)c1 was read as ELG1 repair inh 21%, Rab9 promoter act -3%, ELG1 genotoxic 7%, NPC1 promoter act -4% and FLuc modulator 5%.
For COc1cccc(/C=N/n2c(-c3ccco3)nc3ccccc3c2=O)c1OC the results were ELG1 repair inh 5.2µM*, Rab9 promoter act -3%, ELG1 genotoxic 3%, NPC1 promoter act 2%, SMN2 splice enh 7% and FLuc modulator -20%.
